# Test results from PubChem BioAssay (EPA / NIEHS).
# Where “and” joins values, the source holds several entries; their conditions need not be identical. Identical values can stand only once. Results filed as inconclusive are left out. Calls of active or inactive are those of the source. How the source made its calls, unless noted: active means hit-call score of the fitted dose curve at least 0.9, where 1 is the maximum; inconclusive means response in the unintended direction; inactive means score below 0.9.
# Experiments:
# [1] = molecular target: Cytochrome P450 2C19 (Homo sapiens) (UniProt P33261); assay: NVS_ADME_hCYP2C19: NovaScreen (NVS) CYP450-related Enzyme Activity (ADME) Assay for human CYP2C19 (AID 2283113);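 further: potency for inhibition seen as loss of fluorescent signal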
# How it was run: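 Cell-free assay of recombinant human CYP2C19 expressed in insect cells, with a fluorogenic substrate; fluorescence intensity read 1 hour after dosing. Loss of signal relative to acetonitrile negative control indicates inhibition. Primary screen at 10 uM in duplicate, then concentration series.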
# [2] = molecular target: rat CYP2A1, Cyp2a1 (gene 24894) (UniProt P11711); assay: NVS_ADME_rCYP2A1: NovaScreen (NVS) CYP450-related Enzyme Activity (ADME) Assay for rat CYP2A1 (AID 2283114; active means hit-call score of the fitted dose curve at least 0.9, where 1 is the maximum; inactive means score below 0.9)
# Chain of rat CYP2A1, Cyp2a1 (gene 24894) (P11711 whole entry, looked up): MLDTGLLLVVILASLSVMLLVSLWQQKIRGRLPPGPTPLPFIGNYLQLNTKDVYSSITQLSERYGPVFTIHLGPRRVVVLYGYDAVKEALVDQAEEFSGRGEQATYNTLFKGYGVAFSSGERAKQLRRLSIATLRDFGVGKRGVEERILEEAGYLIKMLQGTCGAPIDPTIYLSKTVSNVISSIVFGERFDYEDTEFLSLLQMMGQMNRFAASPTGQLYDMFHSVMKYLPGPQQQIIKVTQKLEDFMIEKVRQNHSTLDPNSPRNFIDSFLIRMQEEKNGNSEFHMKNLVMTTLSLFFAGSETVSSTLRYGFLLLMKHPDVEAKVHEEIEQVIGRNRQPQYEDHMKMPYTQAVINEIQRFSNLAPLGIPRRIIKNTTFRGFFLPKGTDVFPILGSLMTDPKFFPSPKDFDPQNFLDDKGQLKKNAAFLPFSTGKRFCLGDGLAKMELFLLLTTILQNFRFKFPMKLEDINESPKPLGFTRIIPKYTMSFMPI
# Procedure: (§1) NVS_ADME_rCYP2A1 is a biochemical, single-readout assay that uses extracted gene-proteins in a cell-free assay. Measurements were taken 0.75 hour after chemical dosing in a 96-well plate.NVS_ADME_rCYP2A1 is one of one assay component(s) measured or calculated from the NVS_ADME_rCYP2A1 assay. It is designed to make measurements of enzyme activity, a form of enzyme reporter, as detected with fluorescence intensity signals by Fluorescence technology.Data from the assay component NVS_ADME_rCYP2A1 was analyzed into 1 assay endpoint. This assay endpoint, NVS_ADME_rCYP2A1, was analyzed in the positive analysis fitting direction relative to Acetonitrile as the negative control and baseline of activity. Using a type of enzyme reporter, loss-of-signal activity can be used to understand changes in the enzymatic activity as they relate to the gene Cyp2a1. Furthermore, this assay endpoint can be referred to as a primary readout, because this assay has produced multiple assay endpoints where this one serves a enzymatic activity function. To generalize the intended target to other relatable targets, this assay endpoint is annotated to the cyp intended target family, where the subfamily is xenobiotic metabolism. […]
# [3] = molecular target: rat CYP2A2, Cyp2a2 (gene 24895) (UniProt P15149); assay: NVS_ADME_rCYP2A2: NovaScreen (NVS) CYP450-related Enzyme Activity (ADME) Assay for rat CYP2A2 (AID 2283116)
# Chain of rat CYP2A2, Cyp2a2 (gene 24895) (P15149 whole entry, looked up): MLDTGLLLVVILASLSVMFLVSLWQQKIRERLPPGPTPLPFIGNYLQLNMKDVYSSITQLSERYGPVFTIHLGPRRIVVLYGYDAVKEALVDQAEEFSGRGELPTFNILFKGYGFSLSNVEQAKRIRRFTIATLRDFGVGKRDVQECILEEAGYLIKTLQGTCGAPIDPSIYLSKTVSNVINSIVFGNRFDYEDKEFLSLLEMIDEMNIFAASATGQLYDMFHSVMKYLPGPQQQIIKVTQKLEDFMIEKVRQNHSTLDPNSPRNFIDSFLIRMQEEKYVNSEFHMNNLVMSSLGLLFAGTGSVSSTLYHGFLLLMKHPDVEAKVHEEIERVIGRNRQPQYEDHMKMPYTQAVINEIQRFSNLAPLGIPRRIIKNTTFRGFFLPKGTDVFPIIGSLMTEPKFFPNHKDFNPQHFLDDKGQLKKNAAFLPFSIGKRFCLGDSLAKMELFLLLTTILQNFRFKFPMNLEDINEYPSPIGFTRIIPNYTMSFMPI
# Procedure: as §1, with “NVS_ADME_rCYP2A2” for “NVS_ADME_rCYP2A1”, “0.2” for “0.75”, “plate.NVS_ADME_rCYP2A2” for “plate.NVS_ADME_rCYP2A1”, “NVS_ADME_rCYP2A2,” for “NVS_ADME_rCYP2A1,”, “Cyp2a2.” for “Cyp2a1.”
# [4] = molecular target: rat CYP2C13, Cyp2c13 (gene 171521) (UniProt P20814); assay: NVS_ADME_rCYP2C13: NovaScreen (NVS) CYP450-related Enzyme Activity (ADME) Assay for rat CYP2C13 (AID 2283121)
# Chain of rat CYP2C13, Cyp2c13 (gene 171521) (P20814 whole entry, looked up): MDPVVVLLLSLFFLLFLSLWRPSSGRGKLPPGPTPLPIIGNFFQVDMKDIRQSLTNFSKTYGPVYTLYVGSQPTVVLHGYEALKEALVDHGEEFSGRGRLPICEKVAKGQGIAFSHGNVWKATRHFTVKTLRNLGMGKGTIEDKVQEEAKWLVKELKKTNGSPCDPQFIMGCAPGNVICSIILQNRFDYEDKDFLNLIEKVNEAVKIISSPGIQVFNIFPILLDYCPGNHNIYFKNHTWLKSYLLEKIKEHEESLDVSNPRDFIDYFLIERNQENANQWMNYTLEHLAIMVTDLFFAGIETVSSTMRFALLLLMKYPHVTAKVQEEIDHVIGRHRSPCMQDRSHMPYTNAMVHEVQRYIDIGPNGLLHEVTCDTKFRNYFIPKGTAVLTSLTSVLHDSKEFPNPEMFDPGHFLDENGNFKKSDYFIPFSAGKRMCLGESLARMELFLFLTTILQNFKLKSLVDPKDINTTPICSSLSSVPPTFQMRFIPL
# How it was run: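 Recombinant rat CYP2C13 with fluorogenic substrate, 0.75 h cell-free incubation; primary screen in duplicate at 10 uM, actives followed in concentration series. Fluorescence loss relative to acetonitrile control indicates inhibition.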
# rat CYP3A1, gene 25642 = assay: NVS_ADME_rCYP3A1: NovaScreen (NVS) CYP450-related Enzyme Activity (ADME) Assay for rat CYP3A1 (AID 2283126)
# How it was run: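 Cell-free recombinant CYP assay with fluorescent substrate, read 0.5 h after dosing. Screened at 10 uM in duplicate, hits at up to 20 uM in concentration-response; loss of signal versus acetonitrile baseline.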
# [5] = molecular target: human CYP2D6, CYP2D6 (gene 1565) (UniProt P10635); assay: NVS_ADME_hCYP2D6: NovaScreen (NVS) CYP450-related Enzyme Activity (ADME) Assay for human CYP2D6 (AID 2283107)
# Chain of human CYP2D6, CYP2D6 (gene 1565) (P10635 whole entry, looked up): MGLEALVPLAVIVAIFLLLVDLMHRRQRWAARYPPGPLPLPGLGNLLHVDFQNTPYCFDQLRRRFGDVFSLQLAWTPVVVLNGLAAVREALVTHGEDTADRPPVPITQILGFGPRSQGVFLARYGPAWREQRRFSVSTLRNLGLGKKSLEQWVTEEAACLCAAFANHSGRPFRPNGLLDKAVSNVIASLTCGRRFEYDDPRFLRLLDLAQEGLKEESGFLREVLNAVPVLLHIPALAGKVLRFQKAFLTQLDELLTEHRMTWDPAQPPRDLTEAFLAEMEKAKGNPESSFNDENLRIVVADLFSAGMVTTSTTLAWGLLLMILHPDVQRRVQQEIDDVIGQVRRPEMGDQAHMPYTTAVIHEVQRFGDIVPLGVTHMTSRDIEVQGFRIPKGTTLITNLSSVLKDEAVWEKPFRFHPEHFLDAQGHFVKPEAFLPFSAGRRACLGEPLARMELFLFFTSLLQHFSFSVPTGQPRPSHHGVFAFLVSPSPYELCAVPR
# Procedure: NVS_ADME_hCYP2D6 is a biochemical, single-readout assay that uses extracted gene-proteins from insect cells in a cell-free assay. Measurements were taken 1 hour after chemical dosing in a 96-well plate.NVS_ADME_hCYP2D6 is one of one assay component(s) measured or calculated from the NVS_ADME_hCYP2D6 assay. It is designed to make measurements of enzyme activity, a form of enzyme reporter, as detected with fluorescence intensity signals by Fluorescence technology.Data from the assay component NVS_ADME_hCYP2D6 was analyzed into 1 assay endpoint. This assay endpoint, NVS_ADME_hCYP2D6, was analyzed in the positive analysis fitting direction relative to Acetonitrile as the negative control and baseline of activity. Using a type of enzyme reporter, loss-of-signal activity can be used to understand changes in the enzymatic activity as they relate to the gene CYP2D6. Furthermore, this assay endpoint can be referred to as a primary readout, because this assay has produced multiple assay endpoints where this one serves a enzymatic activity function. To generalize the intended target to other relatable targets, this assay endpoint is annotated to the cyp intended target family, where the subfamily is xenobiotic metabolism.
# Binding assays used specific radioligands (tritiated, iodinated) with non-radioactive competitive displacement ligands in agonist or antagonist protocols (as indicated) and various reference compounds and inhibitors to titrate specific binding to receptors and transporters. Most enzyme assays (CYPs, kinases, phosphatases, proteases, HDACs) used recombinant protein and specific substrates (fluorescence mostly, some colorimetric and radioactive) and inhibitors, followed by a biochemical separation of substrate and product. All assays for the biochemical HTS were initially run in duplicate at a single concentration (10 uM for CYP450 assays and 25 uM for all others). […] Each assay was run with positive and negative controls, and concurrent controls on every plate. […]
# [6] = molecular target: Cytochrome P450 3A4 (Homo sapiens) (UniProt P08684); assay: NVS_ADME_hCYP3A4: NovaScreen (NVS) CYP450-related Enzyme Activity (ADME) Assay for human CYP3A4 (AID 2283110)
# Chain of Cytochrome P450 3A4 (Homo sapiens) (P08684 whole entry, looked up): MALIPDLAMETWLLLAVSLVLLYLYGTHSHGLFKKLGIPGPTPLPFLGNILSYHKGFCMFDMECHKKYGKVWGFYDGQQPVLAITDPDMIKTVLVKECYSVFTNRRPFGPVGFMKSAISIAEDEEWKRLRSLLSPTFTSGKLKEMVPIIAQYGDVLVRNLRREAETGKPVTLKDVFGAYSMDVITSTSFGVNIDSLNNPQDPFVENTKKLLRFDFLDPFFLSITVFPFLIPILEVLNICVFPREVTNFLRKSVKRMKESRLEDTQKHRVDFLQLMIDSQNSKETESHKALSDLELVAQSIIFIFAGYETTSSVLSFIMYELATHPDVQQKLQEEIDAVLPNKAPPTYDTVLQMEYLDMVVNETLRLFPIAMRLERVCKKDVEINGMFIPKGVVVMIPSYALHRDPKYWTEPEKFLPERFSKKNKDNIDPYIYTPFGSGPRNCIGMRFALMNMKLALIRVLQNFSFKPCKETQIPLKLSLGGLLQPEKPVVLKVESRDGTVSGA
# How it was run: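 Cell-free recombinant enzyme expressed in insect cells; fluorescent substrate turnover read after 0.33 h, acetonitrile as negative control. Primary screen in duplicate at 10 uM, actives then tested in concentration series.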
# [7] = molecular target: human CYP2C9, CYP2C9 (gene 1559) (UniProt P11712); assay: NVS_ADME_hCYP2C9: NovaScreen (NVS) CYP450-related Enzyme Activity (ADME) Assay for human CYP2C9 (AID 2283108)
# Chain of human CYP2C9, CYP2C9 (gene 1559) (P11712 whole entry, looked up): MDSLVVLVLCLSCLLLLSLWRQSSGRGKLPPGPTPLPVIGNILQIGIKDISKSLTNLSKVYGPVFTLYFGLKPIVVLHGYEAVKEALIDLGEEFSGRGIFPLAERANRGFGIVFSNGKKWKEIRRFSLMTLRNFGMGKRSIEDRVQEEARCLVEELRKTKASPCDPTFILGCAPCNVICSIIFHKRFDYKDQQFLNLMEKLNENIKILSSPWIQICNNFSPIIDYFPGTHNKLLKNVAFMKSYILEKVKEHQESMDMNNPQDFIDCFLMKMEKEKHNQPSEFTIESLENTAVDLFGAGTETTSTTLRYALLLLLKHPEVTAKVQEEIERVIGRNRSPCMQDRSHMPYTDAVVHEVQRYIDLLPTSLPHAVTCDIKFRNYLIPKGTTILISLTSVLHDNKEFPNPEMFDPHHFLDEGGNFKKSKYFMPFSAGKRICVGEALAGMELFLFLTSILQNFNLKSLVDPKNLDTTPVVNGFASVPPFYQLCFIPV
# How it was run: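 Recombinant human CYP2C9 expressed in SF9 cells, fluorogenic substrate, fluorescence read 0.75 h after dosing. Chemicals first run in duplicate at 10 uM, with actives followed in concentration series; loss of signal versus acetonitrile baseline.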
# [8] = molecular target: rat CYP2C11, Cyp2c11 (gene 29277) (UniProt P08683); assay: NVS_ADME_rCYP2C11: NovaScreen (NVS) CYP450-related Enzyme Activity (ADME) Assay for rat CYP2C11 (AID 2283118)
# Chain of rat CYP2C11, Cyp2c11 (gene 29277) (P08683 whole entry, looked up): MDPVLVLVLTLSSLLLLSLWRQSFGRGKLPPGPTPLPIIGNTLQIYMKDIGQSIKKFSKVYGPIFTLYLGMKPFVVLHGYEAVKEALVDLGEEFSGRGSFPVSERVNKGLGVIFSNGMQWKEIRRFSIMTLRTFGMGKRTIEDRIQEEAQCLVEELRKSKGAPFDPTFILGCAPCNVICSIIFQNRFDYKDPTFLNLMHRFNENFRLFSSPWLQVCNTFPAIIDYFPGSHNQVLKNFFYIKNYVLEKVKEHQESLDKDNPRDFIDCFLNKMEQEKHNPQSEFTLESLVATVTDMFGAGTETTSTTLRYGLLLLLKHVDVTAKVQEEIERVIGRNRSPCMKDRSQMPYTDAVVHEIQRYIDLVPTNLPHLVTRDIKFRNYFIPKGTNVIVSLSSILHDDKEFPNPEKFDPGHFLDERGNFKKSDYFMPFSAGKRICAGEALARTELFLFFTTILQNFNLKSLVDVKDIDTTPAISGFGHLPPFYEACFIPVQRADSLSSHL
# How it was run: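 Cell-free recombinant rat enzyme with fluorescent substrate; readout 0.33 h after dosing, loss of signal versus acetonitrile control. Initial duplicate single-point at 10 uM; actives rerun in concentration series.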
# rat CYP2C6, gene 293989 = assay: NVS_ADME_rCYP2C6: NovaScreen (NVS) CYP450-related Enzyme Activity (ADME) Assay for rat CYP2C6 (AID 2283120)
# How it was run: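 Cell-free recombinant rat CYP2C6 with fluorogenic substrate, read by fluorescence 1 h after dosing; acetonitrile as negative control. Primary screen at 10 uM in duplicate, actives then in concentration-response up to 20 uM.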
structure (smiles),measurement,setting,value
C[C@]12CC[C@@H]3c4ccc(O)cc4CC[C@H]3[C@@H]1CC[C@@H]2O,AC50,[1],813 nM (active) and 2.14 µM (active)
same,outcome,[2],inactive
same,AC50,[3],6.22 µM (active)
same,AC50,[4],492 nM (active) and 892 nM (active) and 748 nM (active)
same,outcome,"rat CYP3A1, gene 25642",inactive
CC(C)Cc1ccc(C(C)C(=O)O)cc1 (stereo not given),outcome,[5],inactive
O=C(c1ccc(OCCN2CCCCC2)cc1)c1c(-c2ccc(O)cc2)sc2cc(O)ccc12,outcome,[6],inactive
C#C[C@]1(O)CC[C@H]2[C@@H]3CCc4cc(O)ccc4[C@H]3CC[C@@]21C,AC50,[7],6.68 µM (active) and 7.82 µM (active) and 6.49 µM (active)
same,AC50,[1],1.02 µM (active) and 2.09 µM (active) and 1.18 µM (active)
same,AC50,[3],785 nM (active) and 1.44 µM (active) and 680 nM (active)
same,AC50,[8],2.5 µM (active) and 2.81 µM (active) and 1.76 µM (active)
same,AC50,"rat CYP2C6, gene 293989",1.43 µM (active) and 2.55 µM (active) and 1.67 µM (active)
same,AC50,"rat CYP3A1, gene 25642",2.51 µM (active) and 3.73 µM (active) and 1.4 µM (active)
O=S1(=O)CC(Cl)(Cl)C(Cl)(Cl)C1,AC50,[5],4.55 µM (active)
same,AC50,[6],0.431 µM (active)
O=[N+]([O-])c1cc(N(CCO)CCO)ccc1NCCO,AC50,[5],3.87 µM (active)
same,AC50,[7],2.42 µM (active)
CC(=O)OC(C)(C)C1CC=C(C)CC1 (stereo not given),AC50,[1],3.56 µM (active)
CC/C(=C(\c1ccccc1)c1ccc(OCCN(C)C)cc1)c1ccccc1,outcome,[6],inactive
C=CC(=O)OCC(CO)(COC(=O)C=C)COC(=O)C=C,AC50,[1],1.76 µM (active)
